# Source: PubChem BioAssay (Tox21)
# Values joined by “and” are separate entries in the source; they are usually repeats but may differ in a detail not shown here. Equal values may be shown once. Results filed as inconclusive are left out. Active and inactive are the calls of the source. Calls follow the shape of the full dose curve.
# Target: Estrogen receptor (Homo sapiens) (UniProt P03372)
# Experiment: qHTS assay to identify small molecule agonists of the estrogen receptor alpha (ER-alpha) signaling pathway in the presence of an antagonist (AID 1259383); also: nearly all actives have a fitted effect of over 15% in size; also: potency is read from the fitted curve at half-maximal effect; as to activation: top concentration of the series differs between compounds
# Conditions: VM7Luc4E2 cells, ERE-luciferase, +ICI-182,780, 22 h; series mostly up to 92.4 µM; activation: at the top concentration
# How it was run: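 Agonist-mode confirmation in the presence of the ER antagonist ICI-182,780 at 10.0nM final. Breast-derived VM7Luc4E2 reporter cells were exposed to compounds for 22hr, and ERE-driven luciferase was quantified by luminescence.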
# % is scaled to controls: 0 for no effect and ±100 for the full control effect.
# Chain of Estrogen receptor (Homo sapiens) (P03372 whole entry, looked up): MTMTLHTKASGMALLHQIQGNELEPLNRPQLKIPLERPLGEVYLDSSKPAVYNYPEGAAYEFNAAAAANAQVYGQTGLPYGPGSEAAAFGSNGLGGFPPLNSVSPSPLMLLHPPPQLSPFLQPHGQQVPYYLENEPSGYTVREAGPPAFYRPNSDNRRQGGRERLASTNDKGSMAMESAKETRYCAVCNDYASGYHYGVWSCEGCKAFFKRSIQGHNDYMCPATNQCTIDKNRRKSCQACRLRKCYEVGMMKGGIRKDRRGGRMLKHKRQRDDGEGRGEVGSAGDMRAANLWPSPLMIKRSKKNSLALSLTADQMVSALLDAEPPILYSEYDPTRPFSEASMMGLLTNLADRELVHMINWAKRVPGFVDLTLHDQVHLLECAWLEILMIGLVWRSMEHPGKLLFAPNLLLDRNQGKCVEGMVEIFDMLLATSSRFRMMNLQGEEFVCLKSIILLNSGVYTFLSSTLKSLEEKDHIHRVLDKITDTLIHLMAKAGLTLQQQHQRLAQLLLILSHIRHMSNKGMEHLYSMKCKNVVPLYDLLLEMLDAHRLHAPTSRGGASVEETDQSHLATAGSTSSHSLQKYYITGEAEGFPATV
Structure (SMILES),activation,Potency
CCCCCCCCCCCCCCCCC,1.18% (inactive),–
COC(=O)NN,-1.32% (inactive),–
CCN1CCC[C@H]1CNC(=O)c1c(O)c(Cl)cc(Cl)c1OC,1.15% [at 42.5 µM] (inactive),–
CC/C=C\CCOC(C)=O,1.75% (inactive),–
O=C1CCCCCCCCCCCN1,–,inactive
CCSC(=O)N(CC(C)C)CC(C)C,-0.814% (inactive),–
O=c1cc(-c2ccccc2)oc2ccccc12,–,2.73 µM (active) and 4.06 µM (active)
OCCCC1CCCCC1,-0.271% (inactive),–
CCn1ccnc1CC1COc2ccccc2O1 (stereo not drawn),3.13% [at 42.5 µM] (inactive),–
O=C(O)CCCl,-0.926% (inactive),–
Cc1ccc(Cl)cc1Cl,0.0678% (inactive),–
CCS(=O)(=O)c1ccc(OC)c(C(=O)OC)c1,-0.0763% [at 42.5 µM] (inactive),–
C/C=C(\C)C#N,-0.373% (inactive),–
CCOC(=O)Nc1ccc(NCc2ccc(F)cc2)nc1N,1.35% [at 42.5 µM] (inactive),–
Nc1ccc(S(=O)(=O)Nc2ccnn2-c2ccccc2)cc1,-0.0289% [at 19 µM] (inactive),–
O=C1NC(=O)[C@@]2(CCOc3ccc(F)cc32)N1,-0.256% [at 42.5 µM] (inactive),–
C=C(C)CS(=O)(=O)O,0.314% (inactive),–
CC1=CC(C)C(C=O)CC1 (stereo not drawn),0.375% (inactive),–
CCOC(=O)CCC(C)=O,0.347% (inactive),–
c1ccc(CC2=NCCN2)cc1,-0.0883% [at 42.5 µM] (inactive),–
COc1c(N2C[C@@H]3CCCN[C@@H]3C2)c(F)cc2c(=O)c(C(=O)O)cn(C3CC3)c12,-0.149% [at 42.5 µM] (inactive),–
NC(CSCC(=O)O)C(=O)O (stereo not drawn),-0.411% [at 42.5 µM] (inactive),–
COCCCOCCCOC,0.46% (inactive),–

# Test system: not listed separately
# Experiment: qHTS assay to identify small molecule agonists or antagonists of the thyroid stimulating hormone receptor (TSHR) signaling pathway - wild type cell line counter screen (AID 1259384)
# Conditions: HEK293 wild type, cAMP HTRF counter-screen, active compounds read high; series mostly up to 92.4 µM; cAMP activity change: at the top concentration
# How it was run: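 Counter screen in untransfected Hek293: compounds (15-point titration, triplicate) plus phosphodiesterase inhibitor Ro20-1724 added after 18 h plating; 30 min RT. Intracellular cAMP via competitive d2/cryptate immunoassay, 1 h incubation.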
Structure (SMILES),cAMP activity change,outcome
CC(C)CNCC(C)C,8.47% (inactive),–
CCCCCCCCCCCCCCCCC,-4.37% (inactive),–
Oc1ccc(C2CNCCc3c2cc(O)c(O)c3Cl)cc1 (stereo not drawn),-2.62% [at 42.5 µM] (inactive),–
Brc1c(NC2=NCCN2)ccc2nccnc12,0.678% [at 42.5 µM] (inactive),–
COC(=O)NN,0.518% (inactive),–
CCN1CCC[C@H]1CNC(=O)c1c(O)c(Cl)cc(Cl)c1OC,3% [at 42.5 µM] (inactive),–
CC/C=C\CCOC(C)=O,-2.18% (inactive),–
O=C1CCCCCCCCCCCN1,–,inactive
CCSC(=O)N(CC(C)C)CC(C)C,-2.93% (inactive),–
OCCCC1CCCCC1,0.729% (inactive),–
CCn1ccnc1CC1COc2ccccc2O1 (stereo not drawn),-0.168% [at 42.5 µM] (inactive),–
O=C(O)CCCl,2.84% (inactive),–
CCC(C)S (stereo not drawn),0.879% [at 3.27 µM] (inactive),–
Cc1ccc(Cl)cc1Cl,-1.94% (inactive),–
CC(C)NCC(O)c1ccc(NS(C)(=O)=O)cc1 (stereo not drawn),1.75% (inactive),–
C/C=C(\C)C#N,-3.59% (inactive),–
Nc1ccccc1S(=O)(=O)O,-6.08% (inactive),–
CCOC(=O)Nc1ccc(NCc2ccc(F)cc2)nc1N,-6.85% [at 42.5 µM] (inactive),–
CC[N+](C)(C)c1cccc(O)c1,-4.05% [at 42.5 µM] (inactive),–
O=C(O)CCCc1ccccc1,7.43% [at 42.5 µM] (inactive),–
Nc1ccc(S(=O)(=O)Nc2ccnn2-c2ccccc2)cc1,3.46% [at 18.9 µM] (inactive),–
CC(C)=CCCC(C)CC(=O)O (stereo not drawn),0.721% (inactive),–
O=C1NC(=O)[C@@]2(CCOc3ccc(F)cc32)N1,1.7% [at 42.5 µM] (inactive),–
C=C(C)CS(=O)(=O)O,-1.58% (inactive),–
CC1=CC(C)C(C=O)CC1 (stereo not drawn),-4.97% (inactive),–
c1ccc(CC2=NCCN2)cc1,0.795% [at 42.5 µM] (inactive),–
CCCCCCCCS(=O)(=O)Cl,-0.431% (inactive),–
COC(=O)c1cc(C(=O)OC)cc(S(=O)(=O)O)c1,-0.779% (inactive),–
COCCCOCCCOC,2.1% (inactive),–
CN1CC(=O)NC1=N,-2.29% [at 42.5 µM] (inactive),–
